Laboratory results reported in PubChem BioAssay (NCATS).
Records with an inconclusive call do not appear. Active and inactive are the calls of the source. Calls come from the whole dose curve; as a rule, active = well fitted curve in the direction sought with a large enough effect; inconclusive = small, poorly fitted or top-dose-only effect, or another doubt; inactive = no such curve, though single readings can be large; an effect the other way counts as inactive or inconclusive.

Experiments:
[1] = target: Glutathione peroxidase 1 (Homo sapiens) (UniProt P07203); assay: Primary qHTS Assay for Inhibitors of Recombinant Selenoprotein Glutathione Peroxidase 1 (GPX1) (AID 1845191); conditions: recombinant GPX1, GR-coupled NADPH fluorescence, 15 min; series mostly up to 48.8 µM; note: nearly all actives have a fitted effect of over 65% in size
Outline: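 NADPH consumption tracked by fluorescence at 340/450 nm between t=0 and t=15 min, room temperature. Final mix: 10 nM GPX1, 100 nM glutathione reductase, 1 mM GSH, 0.5 mM NADPH, 0.5 mM cumene hydroperoxide, 0.01% BSA; 30 min compound–enzyme preincubation.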

[2] = target: Phospholipid hydroperoxide glutathione peroxidase GPX4 (Homo sapiens) (UniProt P36969); assay: Primary qHTS Assay for Inhibitors of Recombinant Selenoprotein Glutathione Peroxidase 4 (GPX4) (AID 1845192); conditions: recombinant GPX4, GR-coupled NADPH fluorescence, 15 min; series mostly up to 50 µM; note: nearly all actives have a fitted effect of over 65% in size
Outline: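 NADPH consumption followed by fluorescence at 340/450 nm, t=0 and after 15 min at room temperature. Reaction started with cumene hydroperoxide (0.5 mM final) after 30 min compound–GPX4 preincubation; final 200 nM GPX4, 100 nM GR, 1 mM GSH, 0.5 mM NADPH.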

[3] = Quantitative High-Throughput drug screen in 47 multiple myeloma cell lines against the NCATS MIPE library collection: FR4_PLB cell viability assay (AID 1918924; note: nearly all actives have a fitted effect of over 35% in size; note: potency is the fitted concentration of half-maximal effect); conditions: FR4_PLB myeloma cells viability, CellTiter-Glo ATP, 48 h; series mostly up to 45.8 µM
Outline: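 Approved and investigational drugs from MIPE 4.0 were added by pin tool to 500 cells per well. After 48 hours at 37C, ATP-based CellTiter-Glo luminescence indicated remaining viability.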

[4] = Quantitative High-Throughput drug screen in 47 multiple myeloma cell lines against the NCATS MIPE library collection: Delta47_JCRB cell viability assay (AID 1918925; note: nearly all actives have a fitted effect of over 45% in size; note: potency is the fitted concentration of half-maximal effect); conditions: Delta47 myeloma viability, CellTiter-Glo ATP, 48 h; series mostly up to 45.8 µM
Outline: (§1)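 Steps: seed 500 cells per well; pin-transfer MIPE 4.0 library; incubate 48 h at 37C, 5% CO2, humidified; add CellTiter-Glo, 5 min room temperature; read luminescence.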

[5] = Quantitative High-Throughput drug screen in 47 multiple myeloma cell lines against the NCATS MIPE library collection: EJM_DSMZ cell viability assay (AID 1918926; note: nearly all actives have a fitted effect of over 30% in size; note: potency is the fitted concentration of half-maximal effect); conditions: EJM myeloma cell viability, CellTiter-Glo ATP, 48 h; series mostly up to 45.8 µM
Outline: as §1

[6] = Primary fluorescence-based thiol-reactive (MSTI) qHTS assay for identification of artifact compounds. (AID 1845221); conditions: MSTI thiol-reactivity probe, 1 h; series mostly up to 53.8 µM;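 note: thiol-reactive compounds lower the probe fluorescence signal; nearly all actives have a fitted effect of over 65% in size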
Outline: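 MSTI probe at 4 uM final in 2% DMSO/PBS pH 7.4; compounds, 1 h at room temperature in dark. Fluorescence Ex/Em 525/598 nm, normalised to Acetyl-MSTI and MSTI, fitted to 4-parameter Hill.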

[7] = test system: Nanoluciferase (engineered Oplophorus gracilirostris luciferase); assay: Primary Nanoluciferase (NLuc) qHTS assay for identification of artifact compounds. (AID 1845222); conditions: NLuc-conditioned medium, Nano-Glo luminescence, 5 min; series mostly up to 54.1 µM;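 note: NLuc secreted into diluted conditioned medium of S16 cells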
Outline: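 NLuc from S16 cell medium (1:55) plus test compounds, 15 min, room temperature. Luminescence after Nano-Glo (1:100) addition, 5 min.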

[8] = Primary redox qHTS assay for identification of artifact compounds. (AID 1845223); conditions: Amplex Red/HRP redox cycling with DTT, fluorescence; series mostly up to 53.8 µM
Outline: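 Redox-cycling detection via DTT (250 uM final) oxidation coupled to Amplex Red (25 uM)/HRP (250 mU/mL) in HBSS. 15 min preincubation plus 30 min after DTT, room temperature. Ex/Em 525/598 nm; 4-parameter Hill fit against DMSO and 10 uM DA3003.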

Measured: Potency

Phospholipid hydroperoxide glutathione peroxidase GPX4 (Homo sapiens), sequence (P36969 whole entry, looked up): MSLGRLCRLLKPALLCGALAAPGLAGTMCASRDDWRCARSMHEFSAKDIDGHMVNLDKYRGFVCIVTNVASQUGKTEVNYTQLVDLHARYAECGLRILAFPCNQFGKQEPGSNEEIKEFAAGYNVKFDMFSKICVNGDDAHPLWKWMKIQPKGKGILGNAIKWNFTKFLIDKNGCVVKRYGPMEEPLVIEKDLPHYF
Glutathione peroxidase 1 (Homo sapiens), sequence (P07203 whole entry, looked up): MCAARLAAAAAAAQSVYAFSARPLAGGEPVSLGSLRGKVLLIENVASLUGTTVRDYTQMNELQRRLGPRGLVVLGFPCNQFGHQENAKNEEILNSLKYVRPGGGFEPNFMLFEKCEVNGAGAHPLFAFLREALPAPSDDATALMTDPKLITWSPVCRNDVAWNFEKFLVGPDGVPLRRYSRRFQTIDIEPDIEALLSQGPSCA

Oc1ccc(C2=Cc3ccc(O)cc3OC2)cc1
active: [3] 1.32 µM | [4] 0.833 µM | [5] 2.35 µM
inactive: [1] | [2]

COc1ccc2cccc(CCNC(C)=O)c2c1
inactive: [1] | [2] | [3] | [4] | [5]

O=C(O)c1cc(-c2ccccc2)nc2ccccc12
inactive: [1] | [2] | [6] | [7] | [8]

Oc1ccc(C2CCN(c3ccnc4ccccc34)CC2)cc1O
inactive: [1] | [2]
active: [3] 14.8 µM | [4] 9.35 µM

COc1ccc(-c2coc3cc(O)cc(O)c3c2=O)cc1
inactive: [1] | [2] | [3] | [4]

O=c1c(O)c(-c2ccc(O)cc2)oc2cc(O)cc(O)c12
inactive: [1] | [2] | [3]
active: [4] 20.9 µM

CN1[C@@H]2CCC[C@@H]1CC(NC(=O)c1nn(C)c3ccccc13)C2 (stereo partly specified)
inactive: [1] | [2] | [3] | [4] | [5]

O=C(Nc1cc(Cl)cc2c1[nH]c1cnccc12)c1cccnc1
inactive: [1] | [2]
active: [3] 1.87 µM | [4] 4.18 µM | [5] 10.5 µM

O=c1cc(N2CCOCC2)oc2c(-c3cccc4c3sc3ccccc34)cccc12
active: [3] 20.9 µM | [4] 3.32 µM
inactive: [1] | [2]

c1ccc2c(Cc3c[nH]c4ccccc34)c[nH]c2c1
inactive: [1] | [2]
active: [3] 20.9 µM | [4] 0.935 µM | [5] 1.48 µM

CO[C@H]1C(=O)[C@]2(C)[C@@H](OC)C[C@H]3OC[C@@]3(OC(C)=O)[C@H]2[C@H](OC(=O)c2ccccc2)[C@]2(O)C[C@H](OC(=O)[C@H](O)[C@@H](NC(=O)OC(C)(C)C)c3ccccc3)C(C)=C1C2(C)C
inactive: [1] | [2] | [3] | [4] | [5]
